The campaign covered roughly 2,300 compounds. About 1,700 (74%) were called active. So high a share suggests a set chosen from earlier hits. The list shows a part of the results. Entries with a potency or affinity are not part of this list. A number with no mark means an inactive call. The rule behind the calls is not given here.
Assay: Confirmatory growth inhibition assay, Mycobacterium tuberculosis H37Rv, absence of glycerol (AID 449764);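 note: growth read after 7 days of incubation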
Details: no glycerol; series mostly up to 100 µM; inhibition: at the top concentration

Compound | inhibition
COc1ccc(-c2ccc(=O)n(Cc3c(F)cccc3Cl)n2)cc1 | -1.26%
COc1ccc(NC(NC(=O)c2ccc(OC)cc2)C(Cl)(Cl)Cl)cc1 (centres undefined) | -1.34%
Cc1nc2ccc(NC(=O)N(C(C)C)C(C)C)cc2s1 | -2.49%
CCOc1[nH]n(-c2ccccc2)c(=O)c1C=Nc1ccc(OC)cc1 | 2.32%
O=C(CCN1C(=O)C2CCCCC2C1=O)Nc1nc(-c2ccc(F)c(F)c2)cs1 (centres undefined) | 4.25%
O=C(Sc1nnc(-c2ccccc2)o1)N1c2ccccc2Sc2ccccc21 | 14.5%
COc1ccc(OCc2nnc3n2N=C(c2ccccc2)C(CC(=O)O)S3)cc1 (centres undefined) | -2.9%
COc1ccc(NC(=O)c2ccc(Cl)c(S(=O)(=O)N3CCc4ccccc4C3)c2)cn1 | -1.34%
CCOc1ccc(N(C(=O)/C=C/C(=O)Nc2cc(C)on2)C(C(=O)NC2CCCC2)c2ccccc2C)cc1 (centres undefined) | 21.2%
CC(C)Cn1[nH]c2c3c(ccc2c1=O)C(=O)c1ccccc1C3=O | 6.42%
Cc1ccc(C(=O)Nc2cccc(C(F)(F)F)c2)cc1Nc1ncnc2nc[nH]c12 | 15%
Cc1ccc(Cl)cc1N1CCN(Cc2nc3ccsc3c(=O)[nH]2)CC1 | 7.19%
COc1ccc(-c2cc3ccccc3oc2=O)cc1NC(=O)c1ccc([N+](=O)[O-])o1 | 1.39%
COc1ccc(N2CCN(c3ccnc4cc(Cl)ccc34)CC2)cc1 | -0.33%
Fc1ccc(N/N=C2/CC(c3ccccc3)Oc3ccccc32)c(F)c1 (centres undefined) | 5.36%
Oc1ccc2cc(Br)ccc2c1CN1CCCC1 | -3.14%
COc1ccc(-c2nc3ccccn3c2CN2CCN(c3ccccc3F)CC2)cc1 | 0.17%
CCOC(=O)C(=NC1CCS(=O)(=O)C1)NNc1ccc(Br)cc1 (centres undefined) | -10.1%
CCOc1ccc(NC(C)c2cc(Cl)ccc2O)cc1 (centres undefined) | 2.69%
Brc1cccc2sc(N3CCN(c4ccccc4)CC3)nc12 | 7.12%
NC(=O)/C(=N\OC(=O)c1ccco1)c1nc(-c2ccc(Br)cc2)cs1 | -1.01%
Cc1cccc(C)c1OCC(O)CN1CCC(CN2C(=O)c3cccc4cccc(c34)C2=O)CC1 (centres undefined) | -1.32%
CC1(C)SC(=S)N(NC(=O)Nc2cccc3ccccc23)C1N(O)C(=O)Nc1ccccc1 (centres undefined) | 6.93%

Compound | inhibition
O=[N+]([O-])c1nn(-c2ccc(Cl)cc2)n(O)c1=NCc1cccnc1 | -6.84%
CCCCCCC(=O)N/N=C/c1ccc(Br)cc1 | 6.63%
CCCCCCSc1nsc(NC(=O)CC(C)C)n1 | 3.62%
COC(=O)Cc1ccc(NC(=S)Nc2ccccn2)cc1 | 2.82%
CCOc1ccc(NC(=S)Nc2cc(-c3ccccc3)[nH]n2)cc1 | 26.8%
CC(C)c1ccc2nc(N)sc2c1 | 0.13%
O=C(/C=C/c1ccc(Cl)cc1)N1CCN(c2ccc(Cl)cc2[N+](=O)[O-])CC1 | -4.08%
COC(=O)c1cc(NC(=O)c2c(F)c(F)c(F)c(F)c2F)cc(C(=O)OC)c1 | 4.27%
NC(=O)N1CCC2(CC1)NC(=O)N(c1ccccc1)N2 | -5.19%
O=C(/C=C/c1ccc(OCCCF)cc1)Nc1ccnc(-c2ccncc2)n1 | -1.8%
Cc1oc(C)c2c(=O)ccc3c(c12)OC(N)=C(C#N)C3c1ccccc1Cl (centres undefined) | -20.1%
Cc1nn(C(C)(C)C)c(NC(=O)c2ccc(Cl)cc2Cl)c1Br | 0.12%
O=C(c1ccccc1)c1nn(-c2ccc(Cl)cc2)cc1C(=O)c1cc2ccccc2oc1=O | 9.58%
Cc1ccc(F)cc1CNC(=O)c1cc(COc2ccc3ncccc3c2)on1 | 2.7%
CCN(CC)S(=O)(=O)c1cc(C(=O)Oc2cccc(-c3cnc4ccccc4n3)c2)ccc1Br | -9.99%
Cc1cc(-n2c(C)cc(C(=O)COc3ccc4ccc(=O)oc4c3)c2C)no1 | -3.2%
COc1ccc(N/C=C(\C2OC(=O)c3ccccc32)[N+](=O)[O-])cc1 (centres undefined) | -3.38%
CC(C)c1nc2scc(-c3ccc(Cl)cc3)c2c(=O)n1N | -7.39%
NN/C(=C\[N+](=O)[O-])Nc1ccc(Cl)cc1 | 24.2%
C/C(CC(=O)Nc1ccc2c(c1)OCCO2)=N\NC(=O)c1ccccc1F | -0.62%
Cc1ccc2c(c1)Oc1ccc(NC(=O)CCl)cc1C(=O)N2 | 3.7%
CCCc1cc(=O)[nH]c(SCC(=O)N2CCCC2=O)n1 | 6.69%
O=C(Nc1ccc(-n2cccc2)cc1)C1CC1 | 24.6%

Compound | inhibition
O=c1c2ccc(Cl)cc2nc(-c2ccc([N+](=O)[O-])cc2)n1O | 21.4%
COc1ccc(N2CCN(Cc3cc4c(cc3O)CCC4)CC2)cc1 | 4%
C=CCn1c(N)cc(=O)nc1SC(CC)C(=O)Nc1ccc(C(C)=O)cc1 (centres undefined) | 3.97%
C[C@H](O)[C@H](O)[C@H]1CNc2nc(N)[nH]c(=O)c2N1 | -11.6%
CCCCc1ccc(NC(=S)N2CCN(c3ncccn3)CC2)cc1 | 4.9%
C=C(C)C1CCC(C)=C1COC(=O)Nc1ccccc1 (centres undefined) | -12.8%
COC(=O)Cc1ccc(NC(=O)c2ccc(Br)o2)cc1 | 0.53%
Cc1nc(SCC(=O)Nc2ccc(OCc3ccccc3)cc2)n[nH]1 | 0.31%
COc1ccc(-c2cc3n(n2)CCc2nc4ccccc4n2-3)cc1 | 26.8%
C/C(=C\C(=O)c1ccccc1)Nc1ccc(Cl)c(Br)c1 | -1.81%
COc1ccc(/C(O)=C/Sc2nnc(Cc3ccccc3)o2)cc1 | 4.86%
CCn1c2ccccc2c2cc(NC(=O)CN(C)CC(=O)Nc3ccc(N4CCOCC4)cc3)ccc21 | -3.49%
C=CCc1cccc2cc(C(=O)OCC(=O)c3ccccc3)c(=O)oc12 | 3.21%
COc1cc(/C=C2\C(=O)NN(c3ccc(C)cc3)C2=O)cc([N+](=O)[O-])c1O | 6.39%
O=C1CCC(=O)N1CNc1ccc(Oc2ccccc2)cc1 | 8.78%
O=C(OCc1ccccc1)c1cccc(-c2nnn(Cc3ccccc3)n2)c1 | -2.98%
O=C(CSc1n[nH]c(-c2ccccc2)n1)Nc1ccc(Br)cn1 | -23.1%
CN1CCN2c3ccccc3Cc3ccccc3C2C1 (centres undefined) | 28.2%
O=c1c2c3c(sc2nc(N2CCNCC2)n1-c1cccc(Cl)c1)CCCCC3 | 13.2%
CC(C)(C)c1nc2sc3c(c2c(=O)o1)CCCC3 | 9.95%
CCCCOC(=O)c1c(C)oc2ccc(NS(=O)(=O)c3ccc4c5c(cccc35)C(=O)N4)cc12 | 23.8%
COC(OC)c1ccnc(-c2ccc(OC(=O)c3cccs3)cc2)n1 | -10.9%
CCOc1ccc(OCc2ccc(C(=O)N/N=C(\C)c3ccccn3)cc2)cc1 | 1.73%

— PubChem BioAssay AID449764 (Southern Research Specialized Biocontainment Screening …, 2010)
